# From PubChem BioAssay AID1053197 (The Scripps Research Institute Molecular Screening Center, 2014)
# Out of some 370,000 compounds screened, about 2,600 (0.7%) were called active. Shown is part of a subset that was picked to be rich in actives. A number with no mark means an inactive call.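 How the source made its calls: active means inhibition above a cutoff: mean of compounds within the control limits plus 3 SD of those (cut at about 17% in these data); inactive means the rest.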
# Biological target: Sialate O-acetylesterase (Homo sapiens) (UniProt Q9HAT2)
# Test: blockers of sialate O-acetylesterase activity-probe labeling – biochemical, fluorescence polarization, FP-Rh probe, 1536-well HTS, primary screen (AID 1053197);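 further: 0% = plate median of compound wells and 100% = probe without SIAE protein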
# Conditions: SIAE FP-Rh probe binding, at 9.66 µM, stronger effect = higher value
# Sequence of Sialate O-acetylesterase (Homo sapiens) (Q9HAT2 whole entry, looked up): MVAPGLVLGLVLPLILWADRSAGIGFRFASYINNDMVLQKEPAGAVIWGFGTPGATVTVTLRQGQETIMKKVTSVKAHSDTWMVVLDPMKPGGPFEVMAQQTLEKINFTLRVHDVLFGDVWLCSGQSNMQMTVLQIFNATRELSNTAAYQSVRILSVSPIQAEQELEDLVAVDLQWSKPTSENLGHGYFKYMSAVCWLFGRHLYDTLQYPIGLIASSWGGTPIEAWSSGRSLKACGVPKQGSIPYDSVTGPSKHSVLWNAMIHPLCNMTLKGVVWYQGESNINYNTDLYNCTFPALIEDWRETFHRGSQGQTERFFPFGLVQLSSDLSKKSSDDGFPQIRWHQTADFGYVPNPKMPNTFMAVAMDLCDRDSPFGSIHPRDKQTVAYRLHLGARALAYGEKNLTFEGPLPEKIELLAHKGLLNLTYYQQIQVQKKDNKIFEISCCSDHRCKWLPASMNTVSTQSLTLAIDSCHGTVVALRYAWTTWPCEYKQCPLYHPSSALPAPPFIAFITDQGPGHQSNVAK
row,Structure (SMILES),inhibition
1,CC(C)CSc1nnc(-c2cccnc2)n1Cc1ccccc1,0.87%
2,CCCNC(=O)Nc1ccc2c(c1)C(=O)N(C)[C@H]1CC[C@H](CC(=O)NCC3CCCCC3)O[C@@H]1CO2,-0.34%
3,COc1ccc(N)c(C)c1,15.1%
4,O=C(CSc1ccc(Cl)cc1)NC1CC1,-0.71%
5,Oc1ccc(CNc2ccccc2O)cc1,21.1% (active)
6,C[C@H](C(=O)N(C)c1ccccc1)[C@@H](O)c1ccc(Cl)cc1,-3.9%
7,COc1cccc(/C=N/Nc2cc(C)nc(-c3ccccc3O)n2)c1O,18.5% (active)
8,CCN1N=C(c2ccccc2)CCC1=O,-3.71%
9,CCn1c(SCC(C)=O)nc2sc3c(c2c1=O)CCCC3,0.4%
10,COc1ccc(-c2ccc3nnc(SCC(=O)Nc4ccc(NC(C)=O)cc4)n3n2)cc1,-23.3%
11,COCCCNC(=O)C[C@H]1C[C@@]2(C(=O)OC)C(=C[C@H](C(C)(C)C)O[C@@H]2C)N(Cc2ccc(Cl)cc2Cl)C1=O,-5.63%
12,CCCCC(CC)CNC(=O)C(=O)C1C(=O)Nc2ccccc21 (stereo unspecified),4.38%
13,CCOc1ccc(Nc2nc(Cc3nnc(SCC(=O)c4ccc(C)cc4)o3)cs2)cc1,18.2% (active)
14,CCCC1CCC2(CCCN2CCOC(=O)NCc2ccccc2)CC1 (stereo unspecified),-1.37%
15,CCCn1c(O)c(CN2CCCC(C)C2)c(C)c(C#N)c1=O (stereo unspecified),43.7% (active)
16,C=CCN1C(=O)[C@@H](CC(=O)NCC2CCCCC2)[C@]2(C(=O)OC)CCCCC=C12,20.8% (active)
17,O=C(CSc1nnc(-c2ccccc2)n1Cc1ccco1)Nc1ccccc1-c1ccccc1,-6.96%
18,CCOC(=O)[C@@]12CN(C(=O)OC(C)(C)C)CC=C1N(Cc1ccc(OC)cc1)C(=O)[C@H]2CC(=O)NCc1ccc(OC)c(OC)c1,4.2%
19,COC[C@@H]1CCCN1c1ccc2c(c1)O[C@H](C)CCN(C1CC1)S2(=O)=O,-0.33%

row,Structure (SMILES),inhibition
1,O=C(N/N=C1\CCSC1)c1cc(Cl)ccc1O,8.12%
2,C#CCN([C@H](C(=O)OC)C(C)CC)S(=O)(=O)c1ccccc1Br (stereo partly specified),-0.84%
3,CCOc1ccc(Oc2c(Cl)cnn(-c3ccc(C)cc3)c2=O)cc1,-1.82%
4,O=C(O)/C(=C/c1cccnc1)NC(=O)c1ccccc1,5.04%
5,CCOC(=O)[C@]12CCCC3=C1N(CCC3)C(=O)[C@@H](CC(=O)N1CCSCC1)C2,-3.23%
6,CN(Cc1ccc(CNC[C@H]2O[C@@H](n3cnc4c(N)ncnc43)[C@H](O)[C@@H]2O)o1)S(C)(=O)=O,-0.06%
7,CCCCNC(=O)C1CCCN(S(=O)(=O)c2ccc(S(=O)(=O)NCC(C)C)cc2)C1 (stereo unspecified),-1.45%
8,CCc1ccc(N(CC)c2ncnc3nc[nH]c23)cc1,-3.78%
9,O=C(NN=C1CCC(=NNC(=O)c2cccnc2)CC1)c1cccnc1,20.1% (active)
10,CCCCn1c(N)c(N(CC(C)C)C(=O)CSc2ccc([N+](=O)[O-])cc2)c(=O)[nH]c1=O,17.8% (active)
11,Cn1c(NN)nc2sc3c(c2c1=O)CCC3,41.8% (active)
12,O=C(Nc1cccc(Cl)c1)OC1CC2CC1[C@H]1CCCCN1[C@H]2Cc1ccccc1 (stereo partly specified),-4.13%
13,CN[C@H]1C[C@H]2c3cc(N4CCOCC4)ccc3CCN2C[C@H]1[C@H](C)O,3.31%
14,CC(C)(C)c1cnnn1-c1ccc([N+](=O)[O-])cc1,-4.05%
15,Cc1ccccc1OCC(=O)NCC(=O)OCC(=O)c1ccc2ccccc2c1,-1.57%
16,COc1ccc(C2C(C(C)=O)=C(O)C(=O)N2CCc2c[nH]c3ccccc23)cc1 (stereo unspecified),18.4% (active)
17,O=C(CSc1nc2ccccc2n1Cc1ccccc1)NNC(=S)Nc1ccccc1,2.33%
18,CCOC(=O)CC1=CC(=O)Nc2ccccc2N1,2.76%
19,CC(=O)Nc1cnc(-c2ccc(O)cc2C)cn1,1.05%

row,Structure (SMILES),inhibition
1,COc1ccc(S[C@]2(C(=O)N(C)C)CC(=O)N(c3ccc(OC)cc3)[C@@H]2c2ccc(OC)cc2)cc1,-0.86%
2,CN(C)CC(=O)N[C@@H]1C[C@@H]2O[C@H](CO)CC[C@@H]2O[C@@H]1CCc1ccc(C#Cc2ccccc2)cc1,5.34%
3,Cc1ccc(NC(=O)Cc2cccc(F)c2)c(S(=O)(=O)N2CCOCC2)c1,-2.62%
4,Nc1ccc2nc3c(=O)[nH]c(=S)[nH]c3nc2c1,31.8% (active)
5,COc1ccc(Cn2cc(COC(=O)N(C)Cc3ccccc3)nn2)cc1,0.99%
6,NNc1nc2c(Cl)cccc2s1,17.2% (active)
7,N#Cc1ccccc1OC[C@@H](O)CN1CCC(C(O)(c2ccccc2)c2ccccc2)CC1,3.53%
8,O=C1C(=O)N(Cc2ccc(-c3ccsc3)cc2)c2ccc(OC(F)(F)F)cc21,4.4%
9,C/C(=N\NC(N)=S)c1cccnc1,1.42%
10,CC(=N\NC(=O)c1cc(Br)ccc1O)/C(=N/O)C(=O)Nc1ccccc1,9.77%
11,COCCN(C(=O)c1ccco1)c1nnc(-c2ccc(OC)cc2)s1,-0.46%
12,C=C(C)C#CC(Cc1ccccc1)NCC1CC1 (stereo unspecified),4.41%
13,Cc1ccc(N2C(=O)C3N=NN(CC(=O)N4N=C(c5cccc6ccccc56)CC4c4ccccc4)C3C2=O)cc1 (stereo unspecified),-11.7%
14,O=C(Nc1ccc(Cl)cc1)c1csc([C@@H]2O[C@H](CO)[C@H](O)[C@H](O)[C@H]2O)n1,-0.06%
15,CCOC(=O)C1Sc2[nH]c(=O)sc2C(c2ccc(Cl)cc2)C1C(=O)OCC (stereo unspecified),24.7% (active)
16,C[C@H]1[C@H](NC(=O)c2cccc(N(C)C)c2)CC[C@@]23CCCN2C(=O)CCC[C@@H]13,0.13%
17,CCOC(=O)c1cc2cc(-c3c(C(=O)OCC)oc4cc(O)cc(O)c4c3=O)ccc2o1,17.1%
18,CCn1c(=O)n(CC)c2cc(N3CCCC3)c(NC(=O)c3ccccc3Br)cc21,17.9% (active)
